Bioassay records: PubChem, National Center for Advancing Translational Sciences (NCATS)
This is a sample that favours compounds with a hit; in the whole collection about 4.2% have one here.
ALOX12 inh = inhibitors of human 12S-lipoxygenase ALOX12. purified 12hLO, xylenol orange hydroperoxide absorbance. AID 1671190. P18054. Potency, µM (highest dose often 108 µM), usual class: inhibitors. 1.1% of 580,000 active
Target sequence (P18054 whole entry, looked up): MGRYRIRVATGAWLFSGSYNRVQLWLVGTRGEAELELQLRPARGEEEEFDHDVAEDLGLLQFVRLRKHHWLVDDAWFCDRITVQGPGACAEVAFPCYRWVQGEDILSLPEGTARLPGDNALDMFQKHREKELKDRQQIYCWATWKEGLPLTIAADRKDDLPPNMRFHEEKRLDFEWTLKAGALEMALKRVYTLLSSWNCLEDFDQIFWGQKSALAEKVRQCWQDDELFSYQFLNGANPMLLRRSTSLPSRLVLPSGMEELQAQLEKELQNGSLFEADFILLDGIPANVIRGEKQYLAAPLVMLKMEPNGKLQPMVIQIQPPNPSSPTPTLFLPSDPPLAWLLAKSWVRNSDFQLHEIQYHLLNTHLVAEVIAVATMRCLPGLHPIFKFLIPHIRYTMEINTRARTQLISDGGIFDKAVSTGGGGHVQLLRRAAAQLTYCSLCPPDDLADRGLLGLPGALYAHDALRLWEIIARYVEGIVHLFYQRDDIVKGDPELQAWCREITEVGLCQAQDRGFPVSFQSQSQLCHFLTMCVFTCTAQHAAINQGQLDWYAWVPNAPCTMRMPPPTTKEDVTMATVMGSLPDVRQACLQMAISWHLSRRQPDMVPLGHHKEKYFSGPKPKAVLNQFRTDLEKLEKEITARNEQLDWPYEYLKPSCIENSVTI
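Purified human 12hLO at 150 nM in 25 mM Hepes, 0.01% Triton X-100, pH 7.0, preincubated 15 min at room temperature with compound. Reaction started with 40 uM arachidonic acid, 30 min at room temperature. Hydroperoxide measured by Fe-xylenol orange, 573/405 nm absorbance ratio.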
PLK1 PBD block = PLK1 (human) polo-box domain binding inhibition; Plk1 PBD binding of FITC phosphopeptide, fluorescence polarization; Potency, µM, hits mostly inhibitors; 2.8% of 360,000 active; also: series mostly up to about 57 µM; nearly all actives have a fitted effect of over 65% in size
VDR inhibitor = inhibitors of human vitamin D receptor; P11473; VDR-SRC2-3 peptide fluorescence polarization, 2 h; Potency, µM, hits mostly inhibitors; 0.93% of 400,000 active
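Compounds are added to VDR with labelled SRC2-3 coactivator peptide and held 2 h at room temperature. Inhibition of the VDR–peptide interaction is then read as a change in fluorescence polarization.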
Sfp inh = inhibitors of Bacillus subtilis Sfp phosphopantetheinyl transferase; AID 1490; Biochemical Sfp PPTase activity, qHTS; Potency, µM, hits mostly inhibitors; Q9F4F7; 3.5% of 310,000 active;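 also: the enzyme is Sfp with the accession as filed and its product quenches rhodamine fluorescence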
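Fluorescence-quenching assay with 15 nM Sfp, 5 uM rhodamine-CoA and 12.5 uM BHQ-2-labelled ybbR peptide in pH 7.6 Hepes/MgCl2 buffer. Enzyme was pre-incubated with compound for 15 min at room temperature. Rate was taken from the 30-min fluorescence change (525/598 nm).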
Each line names hits and unclear results; the compound was inactive in the other large screens; ! = not active in a repeat. Calls follow the shape of the dose curve; as a rule, active = well fitted curve in the direction sought with a large enough effect; inconclusive = small, poorly fitted or top-dose-only effect, or another doubt; inactive = no such curve, though single readings can be large; an effect the other way counts as inactive or inconclusive.

O=S1(=O)NCC2(CC2)CN1Cc1ccccc1	none (no result: VDR inhibitor, Sfp inh)
O=C1NC(=O)N(Cc2ccccc2)C(=O)/C1=C\C=C\c1ccco1	ALOX12 inh 40µM, VDR inhibitor inconclusive
CCCCCCn1c(O)c(C(C)=NC)c(=O)[nH]c1=O	none
CN1C(=O)C(=Cc2ccc(Sc3ccccc3)o2)C(=O)N(C)C1=S	PLK1 PBD block 2.7µM (no result: Sfp inh)
CN1CCN(c2ccc(/C=C3\C(=O)NC(=S)N(c4cccc(Br)c4)C3=O)o2)CC1	ALOX12 inh inconclusive, VDR inhibitor inconclusive
O=c1[nH]c(=S)[nH]c(O)c1C(c1ccccn1)c1c(O)[nH]c(=S)[nH]c1=O	Sfp inh 25µM
CCCC1CCCCC12C(=O)NC(=O)NC2=O (configuration not stated)	none (no result: Sfp inh)
O=C1Nc2cc(Cl)c(Cl)cc2N2CCNC[C@H]12	ALOX12 inh inconclusive, VDR inhibitor 25µM (no result: PLK1 PBD block)
O=C1NC(=S)N(c2ccc(Cl)cc2)C(=O)/C1=C/N1CCN(C(=O)c2ccco2)CC1	ALOX12 inh inconclusive, PLK1 PBD block inconclusive, Sfp inh 45µM
O=C1NC(=S)N(c2ccc(F)cc2)C(=O)/C1=C/c1ccco1	Sfp inh 25µM (no result: ALOX12 inh, PLK1 PBD block, VDR inhibitor)
CCC(C=C[C@@H]1OC(=O)C=C[C@H]1C)=C[C@H](C)CC=CC(C)=C[C@@H](C)C(=O)[C@@H](C)[C@H](O)[C@@H](C)CC(C)=CC(=O)O	ALOX12 inh inconclusive, VDR inhibitor 1.6µM, Sfp inh 0.71µM (no result: PLK1 PBD block)
CCOc1ccc(N2C(=O)/C(=C/c3ccc(C)o3)C(=O)NC2=S)cc1	ALOX12 inh inconclusive, PLK1 PBD block 4.7µM, VDR inhibitor inconclusive, Sfp inh 22µM
CC1CCC2C(C)C(=O)OC3OC4(C)CCC1C32OO4 (configuration not stated)	Sfp inh 89µM!
Cc1nn(CCC#N)c2c1P(=S)(N1CCCC1)OC(c1ccc(F)cc1)=N2 (configuration not stated)	ALOX12 inh 22µM, PLK1 PBD block 13µM, VDR inhibitor 25µM, Sfp inh 10µM
C=CCN1C(=O)NC(=O)/C(=C/C=C/c2ccccc2)C1=O	ALOX12 inh inconclusive, PLK1 PBD block inconclusive, VDR inhibitor inconclusive, Sfp inh 28µM
Cc1cccc(N2C(=O)NC(=O)/C(=C/c3ccc([N+](=O)[O-])o3)C2=O)c1	PLK1 PBD block 11µM, VDR inhibitor inconclusive, Sfp inh 13µM (no result: ALOX12 inh)
O=C1NC(=O)N(Cc2ccccc2)C(=O)/C1=C/N1CCCc2ccccc21	PLK1 PBD block 27µM, VDR inhibitor inconclusive
O=C1CC(=O)N(c2ccccc2)C(=O)N1	ALOX12 inh inconclusive (no result: Sfp inh)
CN[C@@H](C)[C@@H](O)c1ccccc1	none
COc1ccc(-n2c(/C=C/c3cccc(F)c3)nc3ccccc3c2=O)cc1Cl	none (no result: PLK1 PBD block, Sfp inh)
CCOc1ccc(N2C(=O)NC(=O)/C(=C\c3ccc(N4CCCCC4)o3)C2=O)cc1	none
Cc1cccc(N2C(=O)NC(=O)/C(=C\C=C\c3ccco3)C2=O)c1	ALOX12 inh inconclusive, PLK1 PBD block inconclusive, VDR inhibitor inconclusive, Sfp inh 45µM
O=C1NC(=O)N(c2ccccc2)C(=O)/C1=C/C=C/c1ccco1	ALOX12 inh inconclusive, PLK1 PBD block 2.4µM, VDR inhibitor 20µM, Sfp inh 32µM
CC1CCC2[C@@H](C)C(=O)OC3O[C@]4(C)CCC1C32OO4 (some centres not stated)	none (no result: Sfp inh)
CC[C@H]1CN2CC[C@H]1C[C@@H]2CNS(=O)(=O)c1cccc2cccnc12	none (no result: PLK1 PBD block, VDR inhibitor, Sfp inh)
Cc1nn(Cc2ccccc2)c(C)c1C(=O)OCC(=O)NC1CCS(=O)(=O)C1 (configuration not stated)	none
COc1cc(OC)c(OC)cc1C=O	ALOX12 inh inconclusive
[Cl][Pt+2][Cl].[NH-]C1CCCCC1[NH-] (configuration not stated)	VDR inhibitor 50µM (no result: Sfp inh)
CN1C(=O)C(=Cc2ccc(Sc3ccccc3)o2)C(=O)N(C)C1=O	ALOX12 inh inconclusive, PLK1 PBD block inconclusive, VDR inhibitor inconclusive
N[C@@H](Cc1cc(Br)c(O)c(Br)c1)C(=O)O	Sfp inh 50µM (no result: ALOX12 inh, PLK1 PBD block, VDR inhibitor)
Cc1ccc(N2C(=O)NC(=O)/C(=C\C=C\c3ccco3)C2=O)cc1C	ALOX12 inh 40µM, PLK1 PBD block 1.5µM, VDR inhibitor inconclusive
Cc1ccc(N2C(=O)NC(=O)/C(=C\C=C\c3ccco3)C2=O)cc1	PLK1 PBD block 1.9µM, VDR inhibitor inconclusive, Sfp inh inconclusive
Oc1c(Br)cc(-c2ccccc2)cc1Br	ALOX12 inh inconclusive, PLK1 PBD block inconclusive (no result: Sfp inh)
Cn1c(N2CCNCC2)nc2ccccc21	none
Cc1cccc(N2C(=O)NC(=O)C3(Cc4cc(C)ccc4N(C)C3)C2=O)c1 (configuration not stated)	none
O=C1NC(=S)N(c2ccc(F)cc2)C(=O)/C1=C\c1ccoc1	PLK1 PBD block 2.7µM, VDR inhibitor inconclusive, Sfp inh 20µM (no result: ALOX12 inh)
